# Measurements published in the supplement of paper PMC6555819.
# Tested on: VDR:RXRa (NR concentration 270 nM, RXRa partner concentration 90 nM)
# Test: PBM binding z-score (relative to random genomic background probes); higher = stronger binding; sequences stand for … in GC…GCGATTGACAGCGTAGAATGAAGG
# Procedure: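 Protein-binding microarray (Agilent 4x180K custom design, double-stranded 60-nt probes: 5' GC cap, 34-nt variable region, 24-nt constant primer region; full probe sequence given). Purified or IVT nuclear receptor:RXRα heterodimers (3:1 NR:RXRα, mostly 270:90 nM) or homodimers were incubated for 1 h in PBS with 2% milk and no ligand, then detected with Alexa488 antibodies. Fluorescence from o1-orientation probes (~5 replicates averaged) was converted to z-scores against 500 random hg19 background probes. Variable regions are seed direct-repeat (DR0–DR5) sites, all their single-nucleotide variants and half-site ablations.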
row,Sequence,PBM binding z-score
1,CAAACTAGGTTAAGGTCAAAGTCGGTTTGTGCCA,4.8
2,TCGAGTAGGTTAGTCGGGGCATTCAACCAACATA,2.31
3,CAAACTAGGTCACGAAAGGTCAAACTCGAATGAC,7.13
4,CCGACTGGGGCAAGGTGACCATAACGCACAGCCA,-0.586
5,CCTACTGGGCCAACGTCATTGATCAGTCAAAGCA,-0.476
6,TCTTGTAGATCGAGCAGGTTAAGAAAGCCTGAGT,-0.0222
7,ATCGAAAGGTCGTGGTGAGTATAGAGAAAGGGAA,3.85
8,TCAGACAGGTGAAGGTAACTCAAGTACGCAGTCG,1.12
9,AGAACGAGGGAACGCTGAGTTGATAGCAGAGTAG,-0.0908
10,GCCTACGGGTCAAAGGTTATAGCATGAATAGAAT,5.46
11,CAAACTAGGTCAAGGGTCAAAGTCGAGCCAACCA,5.5
12,TCTCGGAGGACACGACAGGTCAGAGCTCGACATC,0.875
13,CCTACTGGGCAACGAAAGGTCATTGATTCAGTGA,3.7
14,CCTGGTTGGTCAGGAGGTCACACACCGGATATGA,3.73
15,CAAGCTAGGTCACGAAAGGTCAAAGTCGAATGAC,6.88
16,TAGCCTAGGTCAGTGGGCCAGTATAGTACGCATC,0.148
17,CCTAATGGGCCAAAGGTCATTGATTCCAATGCTC,4.64
18,CCTGCTAGGTCAATGGTCTGCTAAAGCAGCTCGC,0.867
19,TCAGACAGCTGAAGGTAACTCAGGTACGCAGTCG,0.484
20,CCTACTGGGCCAAAGGTCAATGATTCCAATGCTC,4.04

row,Sequence,PBM binding z-score
1,AGAATGAGGTTACCAAAGACCAGGGAAACGCTTG,1.32
2,CCTTACGGGTCACTCCAGCTTATAGCATCGGAGT,2.73
3,CGTCCAAGGGCAGAGAGGTCAGTGAATGCCGAGT,5.05
4,CAAACTAGGTCACAGAGGTCAAAATCCGTGCGTA,7.91
5,TCTGCTAGGTCAGTTGGTCATCTAACGAGCTGCC,0.463
6,ACTCGGAGGACAAAGGTCAGAGCCACGCCAGTGA,3.43
7,AATACAGGGTCACTCGGCCAGAGTAGGTACGAAT,4.3
8,ATCTCTAGGTAAGACTCAGTACAGTGAAGAACGC,0.435
9,TGAATGTGGTTATAAGATCAGGGAACGTTGCAAA,0.157
10,ACAGACAGGTGAGTGAAGATAACTCAGCTGGACG,-0.413
11,TAGGCTAGGTCATGGGCCAGTATACCACGCGAAC,1.98
12,CTACCGAGGTGAACAAGGTCGTTGATTACTATTC,6.42
13,TCTAGCAGGCCAGAGGGTCAGTCAAGAGGTACGG,0.113
14,GCTAGTTGGTCAGTAAAAGGTCATACACCGGTCG,3.69
15,CCTACTGGGCCATCAGGTCATTGTTATCAACGTT,1.52
16,TCATATAGGTAAATGCTAGGTGTAAGTCCGATCT,0.772
17,CCTACTGGGCCATCAGGTCAATGATATCAACGTT,1.4
18,ACTAGCAGGCCAAGTTTGCGTCACTCAAACAAAG,-0.321
19,TTACCCAGGTGAAAGGTCGTTGATGCACGCCTTG,3.08
20,CGTCAAAGTTCGACTAAGGTAACGTAAAGCACGC,1.83
